This note sets out measurements from PubChem BioAssay (NCI).

Several values for one entry are separate records, joined by “and”; a condition that tells them apart may be missing. Equal values may be shown once. The panel holds about 83,000 compounds, 20% with a hit somewhere; the sample as a whole holds those more often.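 Single-dose data. Exposure time 48 hours. Values below 10 considered active.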 Activity calls are given as the source filed them.

Test systems include HCT-15 colon; HT29 colon; SNB-75 CNS; SNB-19 CNS; U251 CNS; PC-3 prostate; SK-MEL-5 melanoma; UACC-62 melanoma; LOX IMVI melanoma; SK-MEL-28 melanoma; SK-MEL-2 melanoma; EKVX NSCLC; SN12C renal; UO-31 renal; TK-10 renal; ACHN renal; CAKI-1 renal; A498 renal; CCRF-CEM leukemia; MOLT-4 leukemia.
What all share (experiment): NCI-60 one-dose screen, 48 h (100 = growth as untreated, 0 = no growth, -100 = all killed)
Common to all, as to details: 10 µM unless noted

For the molecule `O=C(/C=C/c1ccc(F)cc1)Nc1ncc(Cc2ccc(F)cc2)s1`, the growth in the test with HCT-15 colon is 26.1% (inactive); in the test with HT29 colon, 13.7% (inactive); in the test with SNB-75 CNS, 23.2% (inactive); with SNB-19 CNS, 58.1% (inactive); in the test on U251 CNS it was 33.6% (inactive); in the test on PC-3 prostate, 31.9% (inactive). Moreover, the growth in the test with SK-MEL-5 melanoma was 2.79% (active); in the test with UACC-62 melanoma it was 14.1% (inactive); in the test on LOX IMVI melanoma, 9.96% (active); with SK-MEL-28 melanoma it was 67% (inactive); in the test with SK-MEL-2 melanoma, 32.3% (inactive); in the test with EKVX NSCLC, 32.1% (inactive). Further, the growth in the test with SN12C renal is 50.6% (inactive); in the test on UO-31 renal, 39% (inactive); in the test on TK-10 renal, 47.2% (inactive); in the test on ACHN renal it was 32.5% (inactive); in the test on CAKI-1 renal, 27.5% (inactive); with A498 renal, 21.8% (inactive). In addition, the growth in the test on CCRF-CEM leukemia was 34% (inactive); in the test with MOLT-4 leukemia it was 30.9% (inactive).
`COC1=CC(c2ccc[nH]2)=N/C1=C\c1[nH]c(C)c(C(=O)Oc2ccccc2)c1C`: the growth with HCT-15 colon was -35.1% (active); with HT29 colon, -15.7% (active); in the test with SNB-75 CNS, -16.6% (active); in the test on SNB-19 CNS, 20.9% (inactive); with U251 CNS, -16.5% (active); in the test with PC-3 prostate, 17.6% (inactive). In addition, the growth was -99.9% (active) in the test with SK-MEL-5 melanoma; -62.8% (active) with UACC-62 melanoma; -86.1% (active) in the test on LOX IMVI melanoma; -77.9% (active) in the test on SK-MEL-28 melanoma; -68.6% (active) with SK-MEL-2 melanoma; -19.9% (active) with EKVX NSCLC. Also, the growth in the test with SN12C renal is 0.383% (active); in the test with UO-31 renal, -87.2% (active); in the test on TK-10 renal it was -6.73% (active); in the test on ACHN renal, -90.3% (active); in the test on CAKI-1 renal it was -23.8% (active); in the test on A498 renal, -46.7% (active). The growth with MOLT-4 leukemia was 3.87% (active).
`COc1ccc(/C=N/C2=C(C#N)C(c3ccccc3)c3c(ccc4ccccc34)O2)cc1` (centres undefined): the growth is 22.5% (inactive) with HCT-15 colon; 5.31% (active) with HT29 colon; -39.4% (active) with SNB-75 CNS; 22.9% (inactive) with SNB-19 CNS; 24.1% (inactive) in the test on U251 CNS; 23.3% (inactive) in the test on PC-3 prostate. Besides, the growth is 20.8% (inactive) in the test on SK-MEL-5 melanoma; 37.3% (inactive) in the test with UACC-62 melanoma; 28.5% (inactive) with LOX IMVI melanoma; 64.7% (inactive) in the test with SK-MEL-28 melanoma; 49.7% (inactive) in the test with SK-MEL-2 melanoma; 32.7% (inactive) with EKVX NSCLC. For the same molecule, the growth in the test with SN12C renal is 48% (inactive); in the test on UO-31 renal, 37.5% (inactive); in the test on TK-10 renal, 64.4% (inactive); in the test on ACHN renal it was 35.3% (inactive); with CAKI-1 renal, 13.9% (inactive); in the test with A498 renal, -6.08% (active). Besides, the growth in the test on MOLT-4 leukemia is 27.3% (inactive).
With `O=Nc1c(O)ccc2ccccc12`, the growth is 43% (inactive) and 103% (inactive) in the test on HCT-15 colon; 24.7% (inactive) and 109% (inactive) in the test on HT29 colon; 114% (inactive) in the test on SNB-75 CNS; 105% (inactive) and 106% (inactive) in the test with SNB-19 CNS; 99.4% (inactive) in the test with U251 CNS; 6.57% (active) and 72.4% (inactive) with PC-3 prostate. Besides, the growth with SK-MEL-5 melanoma was 80.9% (inactive) and 82.8% (inactive); with UACC-62 melanoma it was 21.2% (inactive) and 87.4% (inactive); in the test with LOX IMVI melanoma it was 3.68% (active) and 73.6% (inactive); in the test with SK-MEL-28 melanoma, 83% (inactive) and 102% (inactive); with SK-MEL-2 melanoma, 36.5% (inactive) and 107% (inactive); in the test on EKVX NSCLC, 91.4% (inactive). Moreover, the growth is 4.86% (active) and 93.6% (inactive) with SN12C renal; 55.3% (inactive) and 52.1% (inactive) with UO-31 renal; 115% (inactive) in the test on TK-10 renal; 57.7% (inactive) and 83.3% (inactive) in the test on ACHN renal; 71.2% (inactive) and 96.3% (inactive) in the test on CAKI-1 renal; 84.6% (inactive) and 99.1% (inactive) in the test on A498 renal. Moreover, in the test with MOLT-4 leukemia, the growth was 71.3% (inactive) and 72.6% (inactive).
As for `COc1ccc2c(c1)CCNC21C(=O)Nc2c(Br)cc(Br)cc21` (centres undefined), the growth in the test with HCT-15 colon was 104% (inactive); in the test with HT29 colon, 104% (inactive); in the test on SNB-75 CNS, 70.6% (inactive); in the test on SNB-19 CNS it was 91.5% (inactive); with U251 CNS it was 96.7% (inactive); in the test with PC-3 prostate it was 97.9% (inactive). In addition, the growth with SK-MEL-5 melanoma was 98.4% (inactive); in the test with UACC-62 melanoma, 86.6% (inactive); in the test on LOX IMVI melanoma it was 102% (inactive); with SK-MEL-28 melanoma, 101% (inactive); in the test on SK-MEL-2 melanoma, 106% (inactive); in the test on EKVX NSCLC, 78.7% (inactive). The growth in the test on SN12C renal is 92.5% (inactive); with UO-31 renal, 62.1% (inactive); in the test with TK-10 renal it was 106% (inactive); in the test on ACHN renal, 93.7% (inactive); in the test with CAKI-1 renal, 82.8% (inactive); in the test with A498 renal, 67% (inactive). Also, the growth in the test on MOLT-4 leukemia was 95.9% (inactive).
For the molecule `N#Cc1ccccc1OCC(=O)Nc1nc2c(s1)COc1ccccc1-2`, the growth in the test with HCT-15 colon is 103% (inactive); in the test with HT29 colon, 104% (inactive); with SNB-75 CNS, 82.7% (inactive); with SNB-19 CNS, 102% (inactive); in the test on U251 CNS it was 98.8% (inactive); with PC-3 prostate it was 102% (inactive). For the same molecule, the growth is 103% (inactive) in the test on SK-MEL-5 melanoma; 82.4% (inactive) in the test with UACC-62 melanoma; 90.6% (inactive) in the test on LOX IMVI melanoma; 116% (inactive) in the test with SK-MEL-28 melanoma; 88.7% (inactive) with SK-MEL-2 melanoma; 86.7% (inactive) with EKVX NSCLC. For the same molecule, the growth in the test on SN12C renal is 96.2% (inactive); in the test on UO-31 renal, 72.4% (inactive); with TK-10 renal, 140% (inactive); in the test on ACHN renal, 102% (inactive); in the test on CAKI-1 renal it was 99.2% (inactive); in the test with A498 renal it was 130% (inactive). The growth in the test on MOLT-4 leukemia was 77.5% (inactive).
Regarding `COc1nc(=O)n(C2C=CC(=O)O2)cc1F` (centres undefined), the growth in the test with HCT-15 colon is 58.5% (inactive); in the test with HT29 colon, 55.8% (inactive); in the test with SNB-75 CNS, 90.2% (inactive); in the test on SNB-19 CNS, 97.8% (inactive); with U251 CNS, 103% (inactive); in the test with PC-3 prostate, 110% (inactive). The growth was 94.9% (inactive) in the test on SK-MEL-5 melanoma; 59.7% (inactive) in the test on UACC-62 melanoma; 64.9% (inactive) in the test with LOX IMVI melanoma; 96% (inactive) in the test on SK-MEL-28 melanoma; 106% (inactive) with SK-MEL-2 melanoma; 78.4% (inactive) in the test with EKVX NSCLC. Further, the growth with SN12C renal was 94.8% (inactive); in the test with UO-31 renal, 56.3% (inactive); in the test with TK-10 renal, 61.3% (inactive); with ACHN renal, 31.7% (inactive); in the test with CAKI-1 renal it was 40.1% (inactive); in the test on A498 renal, 97.9% (inactive). Moreover, the growth with MOLT-4 leukemia is 33.5% (inactive).
